IL1B secr inh: qHTS for Inhibitors of Inflammasome Signaling: IL-1-beta AlphaLISA Primary Screen; THP-1 LPS/ATP IL-1B secretion, AlphaLISA, 16 h; stronger effect = lower value; activity change, % at 57.5 µM; 4.7% of 360,000 active; AID 743279, 2014; in the data active = activity change below about -50%; inconclusive = mostly about -30% to -49%
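Secreted IL-1B measured by AlphaLISA bead assay after 16 h compound exposure of THP-1 cells; compounds (final up to 57.5 uM) added 1 h before LPS (250 ng/mL) and ATP (1.25 mM) stimulation; lower signal means less secretion.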
ATXN2 expr inh: Primary qHTS for Inhibitors of ATXN expression; HEK-293 ATXN2-luciferase reporter, luminescence, 24 h; Potency, µM (doses to about 57 µM), hits mostly inhibitors; 0.72% of 360,000 active; AID 1745845, 2022; also: nearly all actives have a fitted effect of over 55% in size
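ATXN2-luciferase reporter cells (luciferase flanked by upstream and downstream ATXN2 gene portions) were treated 24 h at 37 °C with compounds at up to 57 uM. SteadyGlo luminescence gave expression; GF-AFC fluorescence gave viability.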
USP1-UAF1 inh: Inhibitors of USP1/UAF1: Primary Screen | recombinant USP1/UAF1, Ub-Rhodamine cleavage fluorescence | Potency, µM (top dose mostly 57.1 µM), hits mostly inhibitors | 0.23% of 390,000 active | AID 743255, 2014; also: nearly all actives have a fitted effect of over 60% in size
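USP1/UAF1 complex (1 nM) preincubated 15 min at room temperature with compound, then Ub-Rho substrate (150 nM final) added. Kinetic fluorescence at 480/540 nm over 6 reads at 60 s intervals; 50 mM HEPES pH 7.8, 0.5 mM EDTA, 0.1 mg/ml BSA, 1 mM TCEP, 0.01% Tween-20.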
ATXN viability: Viability Counterscreen for Primary qHTS for Inhibitors of ATXN expression; S2 cells (HEK-293 line with an ATXN2-luciferase reporter) viability, CellTiter-Fluor protease fluorescence, 24 h; Potency, µM (series often up to 56.7 µM), hits mostly cytotoxic; 0.49% of 400,000 active; also: nearly all actives have a fitted effect of over 40% in size
USP2a block: qHTS Assay for Inhibitors of Ubiquitin-specific Protease USP2a Using CHOP2 as the Reporter; USP2 core, Ub-CHOP2 coupled fluorogenic reporter, 485/531; 0.01% of 330,000 active; Potency, µM (series often up to 38.3 µM), actives largely listed as inhibitors; Ubiquitin carboxyl-terminal hydrolase 2 (Homo sapiens), O75604; AID 463254, 2010
Target sequence (O75604 whole entry, looked up): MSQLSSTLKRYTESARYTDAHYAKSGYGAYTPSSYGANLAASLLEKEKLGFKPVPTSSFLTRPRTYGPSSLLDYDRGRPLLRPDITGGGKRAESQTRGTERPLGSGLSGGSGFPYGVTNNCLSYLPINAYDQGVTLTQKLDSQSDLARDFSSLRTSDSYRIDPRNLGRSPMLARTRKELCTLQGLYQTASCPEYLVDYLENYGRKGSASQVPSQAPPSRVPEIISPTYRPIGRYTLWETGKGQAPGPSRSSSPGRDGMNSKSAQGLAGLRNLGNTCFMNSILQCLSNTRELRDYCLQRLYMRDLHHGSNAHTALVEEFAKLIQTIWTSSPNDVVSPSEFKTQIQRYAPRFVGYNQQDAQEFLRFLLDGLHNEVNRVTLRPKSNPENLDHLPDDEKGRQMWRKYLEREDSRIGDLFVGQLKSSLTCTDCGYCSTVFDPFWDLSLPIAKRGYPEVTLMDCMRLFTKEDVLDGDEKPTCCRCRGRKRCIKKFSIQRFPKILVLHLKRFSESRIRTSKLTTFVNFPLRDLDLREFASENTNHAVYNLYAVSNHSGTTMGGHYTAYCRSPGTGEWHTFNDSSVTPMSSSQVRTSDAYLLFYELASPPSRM
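Deubiquitinase activity read as fluorescence (485/531 nm) after Ub-CHOP2 cleavage activates the enterokinase reporter on its substrate; USP2 core 10nM, Ub-CHOP2 and substrate 25nM each, 30min compound preincubation then 60min RT; data normalized to NEM, curves fitted.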
Each line names hits and unclear results; the compound was inactive in the other large screens. Sampled rows, rich in hits. Any-hit rate of the full collection: about 4.8%. Unless noted, calls follow the shape of the dose curve; as a rule, active = well fitted curve in the direction sought with a large enough effect; inconclusive = small, poorly fitted or top-dose-only effect, or another doubt; inactive = no such curve, though single readings can be large; an effect the other way counts as inactive or inconclusive.

CC(C)C[C@H]1CN=C(Nc2ccccc2)N1CC1CCC(C(C)(C)C)CC1 (some centres undefined)	IL1B secr inh -87, ATXN2 expr inh inconclusive, ATXN viability 22µM
CCN(CC)C(=S)Sc1c(-c2ccccc2)c2cc(Cl)ccc2[nH]c1=O	IL1B secr inh -61
Cc1ccc2c(c1)/C(=C/c1ccccc1)C(=O)N2	IL1B secr inh -82.0
CC(C(=O)NC(N)=O)N1C(=O)NC(c2ccccc2)(c2ccccc2)C1=O (centres undefined)	none
O=C1CCCCCC[C@@H](O)[C@H](O)C[C@H](c2ccccc2)O1	none (no result: USP1-UAF1 inh, USP2a block)
O=C(c1c[nH]c(C(=O)C(Cl)(Cl)Cl)c1)c1ccccc1F	none
COc1ccc(CCN(Cc2cc3cc(C)cc(C)c3nc2Cl)C(=O)C2CC2)cc1	IL1B secr inh -69
COc1ccc(OC)c(-n2c(N)c(C(=O)NCC3CCCO3)c3nc4ccccc4nc32)c1 (centres undefined)	none
CN1CCN(CC(=O)Nc2nc3ccccc3s2)CC1	none (no result: ATXN2 expr inh)
CC(C(=O)N(C)Cc1cccc(F)c1)N1CCN(S(=O)(=O)c2ccc3c(c2)OCCCO3)CC1 (centres undefined)	IL1B secr inh -59
O=C(CSc1nnc(-c2ccc(F)cc2)c2ccccc12)Nc1ccccc1	IL1B secr inh -61
COc1cccc2c(SCC(=O)N/N=C/c3ccc(O)c(O)c3)cc(C)nc12	IL1B secr inh -64
Cc1cc2cc(C(c3nnnn3Cc3ccco3)N3CCc4ccccc4C3)c(=O)[nH]c2cc1C (centres undefined)	IL1B secr inh -58, USP1-UAF1 inh inconclusive
CCCCCCCCN1C(=O)[C@H](CC(=O)NCCCOCCCC)C[C@@]2(C(=O)OC)CCCCC=C12	IL1B secr inh -78, ATXN2 expr inh inconclusive, ATXN viability inconclusive (no result: USP1-UAF1 inh, USP2a block)
Fc1cc(-c2cccc3ncc(-c4cnn(C5CCNCC5)c4)nc23)cc(F)c1CN1CCOCC1	ATXN2 expr inh 24.3µM (no result: IL1B secr inh, USP1-UAF1 inh, ATXN viability, USP2a block)
COc1nc(=O)n(C2C=CC(=O)O2)cc1F (centres undefined)	ATXN viability inconclusive (no result: ATXN2 expr inh, USP2a block)
Cc1ccc(C)c(N=Nc2nc3ccccc3n2C)c1	IL1B secr inh -80, ATXN viability inconclusive
COc1cccc(CN(C)C(=O)c2cnn(-c3nccc(-c4ccc5c(c4)OCO5)n3)c2C)c1	none (no result: IL1B secr inh, ATXN2 expr inh, USP1-UAF1 inh, USP2a block)
O=C(O)c1ccc(/C=N/Nc2nc3ccccc3[nH]2)cc1	none
CCn1cc(CN2CCCC(C(=O)Nc3cccc(-c4cc5ccccc5[nH]4)c3)C2)c(C)n1 (centres undefined)	IL1B secr inh -53, ATXN2 expr inh inconclusive
Cc1cccc(C)c1NC(=O)C1(C)CSCC(=O)N1CCc1c[nH]c2ccccc12 (centres undefined)	none (no result: ATXN2 expr inh, USP1-UAF1 inh, ATXN viability, USP2a block)
CCCn1c2c(c(=N)c3c1CCC3)CCCC2	none
S=C(Nc1ccccc1)N1CCC(Cc2ccccc2)CC1	IL1B secr inh -69
CN(CCCS(=O)(=O)[O-])c1ccc(/C=C/c2ccc3ccccc3[n+]2C)cc1	none (no result: ATXN2 expr inh)
CN1CCN(CC(=O)Nc2nc(-c3c[nH]c4ccccc34)cs2)CC1	IL1B secr inh -68, ATXN viability inconclusive
Fc1ccc(-c2csc3ncnc(Cl)c23)cc1	none
O=C(Nc1ccc(C(=O)N2CCOCC2)cc1)c1cc(-c2cccnc2)nc2ccc(Br)cc12	IL1B secr inh -53, ATXN2 expr inh inconclusive, ATXN viability inconclusive
CCOC(=O)C1CCCN(C(=O)c2cc(Nc3ccc(OC)cc3OC)nc3ccccc23)C1 (centres undefined)	ATXN viability inconclusive
Cc1ccc(C)c(NC(=O)c2nnn(Cc3ccc(F)cc3Cl)c2N)c1	ATXN2 expr inh inconclusive, ATXN viability inconclusive (no result: IL1B secr inh, USP2a block)
COc1ccc(C(=O)C2CCCN(Cc3ccc4nonc4c3)C2)c(OC)c1 (centres undefined)	IL1B secr inh -68.6
COC(=O)c1cc(C)sc1NC(=O)C1CC(=O)NN1Cc1ccccc1 (centres undefined)	none (no result: ATXN2 expr inh)
Cc1ccc2sc(N(CCCN(C)C)C(=O)c3ccc(Br)s3)nc2c1C	IL1B secr inh -101, ATXN2 expr inh 20µM (no result: ATXN viability)
CN(C)c1ccc(/C=C(\C#N)C(=O)Nc2nc3c(s2)CCN(Cc2ccccc2)C3)cc1	USP1-UAF1 inh 4.5µM
OCCCNCc1ccc(N(c2ccccc2)c2ccccc2)cc1	IL1B secr inh -94, ATXN2 expr inh inconclusive, ATXN viability inconclusive
Nc1ccc(CC(N)c2csc(Nc3cc(Oc4ccccc4)ncn3)n2)cc1 (centres undefined)	IL1B secr inh -85.3 (no result: USP1-UAF1 inh, USP2a block)
